Test results reported in PubChem BioAssay (NCATS).
Inconclusive results are not listed. Active and inactive are the calls of the source. Unless noted, calls come from the whole dose curve; as a rule, active = well fitted curve in the direction sought with a large enough effect; inconclusive = small, poorly fitted or top-dose-only effect, or another doubt; inactive = no such curve, though single readings can be large; an effect the other way counts as inactive or inconclusive.

Columns and labels:
[1] = qHTS assay for measurement of the activity of small molecule inhibitors on Zika virus induced Caspase-3 activity in human astrocytoma cells (AID 1224859)
Method in brief: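 Compound added 1 h pre-infection; ZIKV 2 FFU/cell on SNB-19 cells, 6 h, 37 C/5% CO2. Caspase-Glo 3/7 luminescence; values as % inhibition of ZIKV-induced caspase activity.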

[2] = qHTS assay to identify small molecule inhibitors of chordoma cells - UCH-1 (AID 1259355); note: nearly all actives have a fitted effect of over 55% in size; note: potency is the fitted concentration of half-maximal effect; series mostly up to about 46 µM
Method in brief: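 Luminescent ATP read-out (CellTiter-Glo, 30min at room temperature) measured viability of UCH-1 cells exposed for 48hr to test drugs at 15 concentrations, co-dosed with a five-agent combination of auranofin, camptothecin, doxorubicin, rubitecan and topotecan.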

[3] = qHTS assay to identify small molecule inhibitors of chordoma cells - UCH-2 (AID 1259356); note: potency is the fitted concentration of half-maximal effect
[4] = P-glycoprotein substrates identified in KB-8-5-11 adenocarcinoma cell line, qHTS therapeutic library screen (AID 1346987); note: nearly all actives have a fitted effect of over 65% in size; note: potency is the fitted concentration of half-maximal effect
Method in brief: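 KB-8-5-11, a colchicine-selected P-gp-overexpressing KB-3-1 subline, was grown without colchicine for the assay. Cells were seeded at 500 cells/well, dosed in concentration-response and incubated 72 h at 37 degree C, 5% CO2. Viability was read by CellTiter-Glo luminescence.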

[5] = NS1 protein of Zika virus - qHTS assay to identify small molecule inhibitors in human HEK 293 cells (AID 1347053); note: series mostly up to about 46 µM; nearly all actives have a fitted effect of over 55% in size
Method in brief: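 HEK 293; 20 h pre-culture, 37 C/5% CO2; cpd 1 h pre-infection; ZIKV MR766, MOI = 0.5, 24 h, 37 C; TR-FRET NS1 readout (two anti-NS1 Abs); norm. to no-virus vs infected.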

[6] = qHTS of pediatric cancer cell lines to identify multiple opportunities for drug repurposing: Primary screen for TC32 cells (AID 1347089); note: nearly all actives have a fitted effect of over 60% in size; note: potency is the fitted concentration of half-maximal effect
Method in brief: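 Luminescent CellTiter-Glo read-out of metabolically active TC32 cells after 48 h compound exposure. Primary: MIPE 11-point, 0.78 nM–46 µM; NPC 8-point, 0.59 nM–46 µM. Confirmatory: 11-point dilutions.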

[7] = qHTS of pediatric cancer cell lines to identify multiple opportunities for drug repurposing: Primary screen for DAOY cells (AID 1347090); note: nearly all actives have a fitted effect of over 55% in size; note: potency is the fitted concentration of half-maximal effect
Method in brief: (§1)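 Eight- or eleven-point concentration series, 48 h treatment at 37 degrees C in growth media; readout CellTiter-Glo luminescence. Potency and efficacy were taken from the concentration-response curves.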

[8] = qHTS of pediatric cancer cell lines to identify multiple opportunities for drug repurposing: Primary screen for SJ-GBM2 cells (AID 1347091); note: potency is the fitted concentration of half-maximal effect
Method in brief: as §1

[9] = qHTS of pediatric cancer cell lines to identify multiple opportunities for drug repurposing: Primary screen for A673 cells (AID 1347092); note: nearly all actives have a fitted effect of over 45% in size; note: potency is the fitted concentration of half-maximal effect
Method in brief: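 A673 cells (500-1,000 cells/well in growth media) were pre-incubated 5 h at 37 degrees C, then exposed to compounds for 48 h. Viability was read as CellTiter-Glo luminescence; concentration-response curves came directly from the primary screen.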

[10] = qHTS of pediatric cancer cell lines to identify multiple opportunities for drug repurposing: Primary screen for SK-N-MC cells (AID 1347093); note: potency is the fitted concentration of half-maximal effect
Method in brief: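 Metabolically active cells were quantified by ATP-dependent luminescence (CellTiter-Glo, 15 min at room temperature) following 48 h treatment. Cells had been plated at 500-1,000 per well and settled for 5 h beforehand.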

[11] = qHTS of pediatric cancer cell lines to identify multiple opportunities for drug repurposing: Primary screen for BT-37 cells (AID 1347094); note: potency is the fitted concentration of half-maximal effect
Method in brief: (§2)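 Viability was measured as metabolically active cells after 48 hours of treatment, read by CellTiter-Glo luminescence. Compounds were tested at multiple final concentrations, giving concentration-response curves.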

[12] = qHTS of pediatric cancer cell lines to identify multiple opportunities for drug repurposing: Primary screen for NB-EBc1 cells (AID 1347095); note: potency is the fitted concentration of half-maximal effect
Method in brief: as §2

[13] = Natriuretic polypeptide receptor (hNpr1) antagonism - Pilot counterscreen GloSensor control cell line (AID 1347045; calls by dose curve; note: series mostly up to about 38 µM)
Method in brief: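 HEK293 cGMP GloSensor cells preloaded 2 h with 2% GloSensor reagent, then compound 30 min before baseline luminescence read. Stimulated with 50 uM sodium nitroprusside, 20 min at room temperature, then read again; counterscreen for Npr1 antagonism.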

[14] = biological target: Atrial natriuretic peptide receptor 1 (Homo sapiens) (UniProt P16066); assay: Natriuretic polypeptide receptor (hNpr1) antagonism - Pilot screen (AID 1347049; calls by dose curve;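 note: agonist-evoked cGMP luminescence read 20 min after hNppA addition; series mostly up to about 58 µM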)
Method in brief: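 HEK293 cells co-expressing hNpr1 and the GloSensor pGS-40F cGMP luciferase sensor were preloaded with 2% GloSensor reagent for 2 h. Compounds were added for 30 min at room temperature, then cells were stimulated with 0.1 nM hNppA for 20 min before luminescence readout.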

[15] = biological target: Atrial natriuretic peptide receptor 2 (Homo sapiens) (UniProt P20594); assay: Natriuretic polypeptide receptor (hNpr2) antagonism - Pilot subtype selectivity assay (AID 1347050; calls by dose curve)
Method in brief: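 cGMP-sensor HEK293/hNpr2 cells; 2% GloSensor reagent 2 h RT; compounds 30 min; baseline luminescence read; 1 nM hNppC agonist 20 min RT; final luminescence read by CCD camera. Antagonism = reduced post-agonist signal.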

[16] = biological target: T1, Tyrosine-protein phosphatase non-receptor type substrate 1 (Homo sapiens) + Leukocyte surface antigen CD47 (Homo sapiens) (UniProt P78324+Q08722); assay: CD47-SIRPalpha protein protein interaction - LANCE assay qHTS validation (AID 1347057; active = well fitted curve in the direction sought with a large enough effect in the signal ratio, with a control signal flat, not every such curve was filed as active; the % refers to the signal ratio; note: series mostly up to about 38 µM)
Method in brief: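 First, His-tagged CD47 and Eu-labelled anti-His antibody met the compound for 30 min; next, site-specifically biotinylated SIRPalpha was added for 30 min; finally streptavidin-APC was added before reading the TR-FRET ratio.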

[17] = biological target: T1, Tyrosine-protein phosphatase non-receptor type substrate 1 (Homo sapiens) + Leukocyte surface antigen CD47 (Homo sapiens); assay: CD47-SIRPalpha protein protein interaction - HTRF assay qHTS validation (AID 1347058; active = well fitted curve in the direction sought with a large enough effect in the signal ratio, not every such curve was filed as active; the % refers to the signal ratio; note: series mostly up to about 38 µM)
Method in brief: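 TR-FRET read (Ch1/Ch2 ratio) of soluble extracellular CD47 and Avi-biotinylated SIRPalpha domains in PBS pH 7.4 with 0.05% IGEPAL; 7-point compound titration. Sequential 30 min room-temperature steps; non-biotinylated SIRPalpha as control inhibitor.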

[18] = biological target: T1, Tyrosine-protein phosphatase non-receptor type substrate 1 (Homo sapiens) + Leukocyte surface antigen CD47 (Homo sapiens); assay: CD47-SIRPalpha protein protein interaction - Alpha assay qHTS validation (AID 1347059);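 note: bead proximity luminescence from CD47 binding SIRPalpha after compound preincubation with SIRPalpha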
Method in brief: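 Soluble extracellular domains: Avi-tag biotinylated SIRPalpha (25 nM) preincubated 30 min RT with compound, then 6His-CD47 (12.5 nM) 30 min; Ni-NTA acceptor and streptavidin donor beads (10 ug/mL) 30 min, AlphaScreen read. PBS pH 7.4, 0.05% IGEPAL.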

[19] = biological target: Parathyroid hormone/parathyroid hormone-related peptide receptor (Homo sapiens) (UniProt Q03431); assay: qHTS for PTHR1 Agonists: Optimization Screen against the NCGC LOPAC library (AID 1347079);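 note: GloSensor cAMP luminescence in HEK-293 GP2 cells expressing human PTHR1 with IBMX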
Method in brief: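 Agonist readout: GloSensor cAMP luminescence, read after 15 min at room temperature. HEK-293-derived GP2 line carries PTHR1; compounds tested as a titration for 1 hr at 37C in presence of IBMX. M-PTH (1-15) served as control.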

Measured: Potency

T1 sequence (P78324 whole entry, looked up): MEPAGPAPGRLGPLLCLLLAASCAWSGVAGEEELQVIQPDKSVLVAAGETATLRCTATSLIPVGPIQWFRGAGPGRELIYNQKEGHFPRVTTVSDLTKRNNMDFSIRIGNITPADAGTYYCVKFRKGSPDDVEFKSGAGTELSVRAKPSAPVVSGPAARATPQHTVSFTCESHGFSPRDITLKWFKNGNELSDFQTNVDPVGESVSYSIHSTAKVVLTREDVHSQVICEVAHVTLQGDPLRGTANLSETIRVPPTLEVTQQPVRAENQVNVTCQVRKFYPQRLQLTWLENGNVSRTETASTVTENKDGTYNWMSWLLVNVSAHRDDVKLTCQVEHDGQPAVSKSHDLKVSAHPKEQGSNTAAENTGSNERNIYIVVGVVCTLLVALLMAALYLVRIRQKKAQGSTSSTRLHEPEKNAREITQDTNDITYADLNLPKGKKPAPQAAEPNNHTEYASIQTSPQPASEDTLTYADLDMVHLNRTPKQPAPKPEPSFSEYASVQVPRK
T1 sequence (Q08722 whole entry, looked up): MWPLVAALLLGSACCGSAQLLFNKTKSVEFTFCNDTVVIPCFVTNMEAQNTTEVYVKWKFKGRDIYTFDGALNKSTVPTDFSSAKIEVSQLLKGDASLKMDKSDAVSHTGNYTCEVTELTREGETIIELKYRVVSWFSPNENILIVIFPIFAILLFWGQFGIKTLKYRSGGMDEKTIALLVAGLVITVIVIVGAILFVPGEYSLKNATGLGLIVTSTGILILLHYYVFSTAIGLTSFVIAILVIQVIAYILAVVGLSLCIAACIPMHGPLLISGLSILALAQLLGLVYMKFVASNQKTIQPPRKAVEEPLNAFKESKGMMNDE
Sequence of Atrial natriuretic peptide receptor 1 (Homo sapiens) (P16066 whole entry, looked up): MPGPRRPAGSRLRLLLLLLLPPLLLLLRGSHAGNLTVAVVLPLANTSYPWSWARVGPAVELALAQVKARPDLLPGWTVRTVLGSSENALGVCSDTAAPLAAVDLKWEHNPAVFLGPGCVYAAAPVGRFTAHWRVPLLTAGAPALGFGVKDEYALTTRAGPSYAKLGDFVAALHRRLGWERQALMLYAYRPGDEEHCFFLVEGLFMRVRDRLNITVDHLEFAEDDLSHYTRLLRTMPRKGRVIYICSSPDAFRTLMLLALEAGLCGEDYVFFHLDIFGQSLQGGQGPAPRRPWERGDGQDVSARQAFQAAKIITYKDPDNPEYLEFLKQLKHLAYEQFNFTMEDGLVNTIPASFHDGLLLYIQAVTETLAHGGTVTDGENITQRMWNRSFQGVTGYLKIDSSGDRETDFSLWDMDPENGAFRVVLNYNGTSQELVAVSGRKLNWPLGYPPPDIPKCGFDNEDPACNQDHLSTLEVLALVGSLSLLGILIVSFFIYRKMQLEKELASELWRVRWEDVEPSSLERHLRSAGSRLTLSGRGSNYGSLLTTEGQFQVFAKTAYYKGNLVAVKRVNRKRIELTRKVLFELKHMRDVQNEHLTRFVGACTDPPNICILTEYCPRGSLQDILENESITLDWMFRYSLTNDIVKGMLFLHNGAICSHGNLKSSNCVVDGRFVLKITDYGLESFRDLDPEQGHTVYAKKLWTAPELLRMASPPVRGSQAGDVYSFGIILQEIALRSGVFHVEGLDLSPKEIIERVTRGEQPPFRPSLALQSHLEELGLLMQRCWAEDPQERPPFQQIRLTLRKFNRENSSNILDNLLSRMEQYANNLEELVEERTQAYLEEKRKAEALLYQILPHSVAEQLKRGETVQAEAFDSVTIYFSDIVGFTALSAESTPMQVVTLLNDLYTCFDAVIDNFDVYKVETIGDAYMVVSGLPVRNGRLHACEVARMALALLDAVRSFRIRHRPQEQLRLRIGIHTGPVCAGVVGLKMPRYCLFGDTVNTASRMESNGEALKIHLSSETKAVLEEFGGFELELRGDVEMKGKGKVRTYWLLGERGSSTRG
Sequence of Atrial natriuretic peptide receptor 2 (Homo sapiens) (P20594 whole entry, looked up): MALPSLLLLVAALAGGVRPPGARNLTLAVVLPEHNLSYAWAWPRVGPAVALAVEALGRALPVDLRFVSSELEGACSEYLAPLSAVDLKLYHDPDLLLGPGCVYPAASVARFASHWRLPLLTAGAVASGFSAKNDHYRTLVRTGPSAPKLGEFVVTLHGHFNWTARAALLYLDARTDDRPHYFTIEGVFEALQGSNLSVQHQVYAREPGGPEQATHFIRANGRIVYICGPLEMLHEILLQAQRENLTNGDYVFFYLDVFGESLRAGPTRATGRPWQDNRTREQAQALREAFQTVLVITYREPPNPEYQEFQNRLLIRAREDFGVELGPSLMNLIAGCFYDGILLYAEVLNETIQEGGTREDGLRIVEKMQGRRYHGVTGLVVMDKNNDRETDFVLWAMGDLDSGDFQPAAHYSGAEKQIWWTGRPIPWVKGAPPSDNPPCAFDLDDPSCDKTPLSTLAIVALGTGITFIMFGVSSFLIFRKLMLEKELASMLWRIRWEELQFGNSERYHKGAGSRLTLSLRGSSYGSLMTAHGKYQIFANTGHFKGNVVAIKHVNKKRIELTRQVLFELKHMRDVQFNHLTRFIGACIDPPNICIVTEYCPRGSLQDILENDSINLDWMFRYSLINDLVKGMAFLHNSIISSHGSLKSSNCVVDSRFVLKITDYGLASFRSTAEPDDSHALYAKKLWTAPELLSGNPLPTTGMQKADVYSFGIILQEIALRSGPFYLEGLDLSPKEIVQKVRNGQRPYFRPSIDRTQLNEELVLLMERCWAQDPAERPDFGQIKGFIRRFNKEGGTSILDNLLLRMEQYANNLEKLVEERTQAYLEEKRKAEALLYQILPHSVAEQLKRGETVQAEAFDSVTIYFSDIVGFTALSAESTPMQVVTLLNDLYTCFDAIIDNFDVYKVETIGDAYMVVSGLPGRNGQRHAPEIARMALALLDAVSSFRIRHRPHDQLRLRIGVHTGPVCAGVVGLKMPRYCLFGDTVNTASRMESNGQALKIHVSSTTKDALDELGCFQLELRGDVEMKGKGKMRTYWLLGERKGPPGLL
Sequence of Parathyroid hormone/parathyroid hormone-related peptide receptor (Homo sapiens) (Q03431 whole entry, looked up): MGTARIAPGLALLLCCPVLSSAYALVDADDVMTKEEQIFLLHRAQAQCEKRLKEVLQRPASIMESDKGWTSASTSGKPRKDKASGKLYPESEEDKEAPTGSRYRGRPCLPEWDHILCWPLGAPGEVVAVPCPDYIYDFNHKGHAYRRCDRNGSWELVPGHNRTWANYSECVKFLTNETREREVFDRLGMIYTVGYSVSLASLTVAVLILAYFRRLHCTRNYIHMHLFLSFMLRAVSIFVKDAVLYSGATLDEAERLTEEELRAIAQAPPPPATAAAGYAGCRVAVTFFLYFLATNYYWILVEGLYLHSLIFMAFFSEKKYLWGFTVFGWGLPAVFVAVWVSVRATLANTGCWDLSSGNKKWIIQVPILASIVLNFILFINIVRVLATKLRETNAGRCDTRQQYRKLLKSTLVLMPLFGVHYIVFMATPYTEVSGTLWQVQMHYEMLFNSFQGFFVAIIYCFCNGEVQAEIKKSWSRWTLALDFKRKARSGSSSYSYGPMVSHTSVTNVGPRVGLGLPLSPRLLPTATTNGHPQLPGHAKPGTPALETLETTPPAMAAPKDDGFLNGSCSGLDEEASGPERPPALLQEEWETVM

O=C(Nc1ccc([N+](=O)[O-])cc1)Nc1ccc([N+](=O)[O-])cc1
not listed: [13] | [14] | [15] | [16] | [17] | [18] | [19]
inactive: all other assays above

CC(=O)Oc1ccc(C)cc1
not listed: [13] | [14] | [15] | [16] | [17] | [18] | [19]
inactive: all other assays above

CCCCCCCCOc1ccc(C(=O)c2ccccc2)c(O)c1
not listed: [13] | [14] | [15] | [16] | [17] | [18] | [19]
inactive: all other assays above

NCCNC(=O)c1ccc(Cl)cn1
not listed: [13] | [14] | [15] | [16] | [17] | [18] | [19]
inactive: all other assays above

CCC(C(=O)OCCOCCN(CC)CC)c1ccccc1 (configuration not stated)
not listed: [13] | [14] | [15] | [16] | [17] | [18] | [19]
inactive: all other assays above

CCCCN1C[C@H](O)[C@@H](O)[C@H](O)[C@H]1CO
not listed: [13] | [14] | [15] | [16] | [17] | [18] | [19]
inactive: all other assays above

O[C@@H](c1cc(C(F)(F)F)nc2c(C(F)(F)F)cccc12)[C@H]1CCCCN1
active: [2] 35500 nM
inactive: [1] | [3]

CCc1cc(Cl)c(OC)c(C(=O)NC[C@@H]2CCCN2CC)c1O
not listed: [13] | [14] | [15] | [16] | [17] | [18] | [19]
inactive: all other assays above

COc1ccc2c(c1)c1c3n2CCN(C)C3=NCC1
not listed: [13] | [14] | [15] | [16] | [17] | [18] | [19]
inactive: all other assays above

CC(C)Cc1ccc(CC(=O)O)cc1
not listed: [13] | [14] | [15] | [16] | [17] | [18] | [19]
inactive: all other assays above

CCCc1ncc(C[n+]2ccccc2C)c(N)n1
not listed: [13] | [14] | [15] | [16] | [17] | [18] | [19]
inactive: all other assays above

CCCCCCCCCCCCCCCC(=O)O
not listed: [13] | [14] | [15] | [16] | [17] | [18] | [19]
inactive: all other assays above

OC[C@H]1O[C@@H](Oc2ccc(O)cc2)[C@H](O)[C@@H](O)[C@@H]1O
not listed: [13] | [14] | [15] | [16] | [17] | [18] | [19]
inactive: all other assays above

C#C[C@]1(O)CC[C@H]2[C@@H]3CCC4=Cc5oncc5C[C@]4(C)[C@H]3CC[C@@]21C
active: [4] 4610 nM
inactive: [1] | [2] | [3] | [5] | [6] | [7]

COc1ccc(C(=O)c2ccccc2)c(O)c1
not listed: [13] | [14] | [15] | [16] | [17] | [18] | [19]
inactive: all other assays above

Cc1ccccc1OCC(O)CO (configuration not stated)
not listed: [13] | [14] | [15] | [16] | [17] | [18] | [19]
inactive: all other assays above

C[C@H]1O[C@@H](O[C@H]2CC[C@@]3(C)[C@H](CC[C@@H]4[C@@H]3C[C@@H](O)[C@]3(C)[C@@H](C5=CC(=O)OC5)CC[C@]43O)C2)C[C@H](O)[C@@H]1O[C@H]1C[C@H](O)[C@H](O[C@H]2C[C@H](O)[C@H](O[C@@H]3O[C@H](CO)[C@@H](O)[C@H](O)[C@H]3O)[C@@H](C)O2)[C@@H](C)O1
active: [2] 708 nM | [3] 580 nM | [4] 651 nM | [6] 374 nM | [7] 266 nM | [8] 84.1 nM | [9] 266 nM | [10] 168 nM | [11] 123 nM | [12] 188 nM
inactive: [1] | [5]

CCOC(=O)[C@H](CCc1ccccc1)N[C@@H](C)C(=O)N1[C@H](C(=O)O)C[C@H]2CCCC[C@@H]21
not listed: [6] | [7] | [8] | [9] | [10] | [11] | [12]
inactive: all other assays above

O=S(=O)(O)c1ccc(O)cc1
not listed: [13] | [14] | [15] | [16] | [17] | [18] | [19]
inactive: all other assays above

N/C(=N\N=C\c1ccc(Cl)cc1)N/N=C/c1ccc(Cl)cc1
inactive: [1] | [2] | [3] | [4] | [5] | [6]

C=CCN1CCc2nc(N)sc2CC1
not listed: [13] | [14] | [15] | [16] | [17] | [18] | [19]
inactive: all other assays above
